Assay outcomes as filed in PubChem BioAssay.
COUP-TFII inh: inhibitors of human COUP-TFII (NR2F2); 0.7% of 370,000 active; inhibition, % at 8.6 µM; HEK293T NGFI-A luciferase reporter, luminescence; P24468;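 active means inhibition above a per-plate cutoff, mean inhibition of test wells between control levels plus 3 SD, cut at about 38% in these data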;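 further: cells cotransfected with COUP-TFII expression vector driving the NGFI-A reporter; 0% = median of COUP-TF2 test wells and 100% = reporter-only cells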
NR5A2 inv ag: NR5A2 inverse agonism in reporter assay. HEK293T StAR-luciferase reporter, LRH-1 transfected, 24 h. inhibition, % at 3.6 µM. 0.13% of 360,000 active. AID 602396;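 active means inhibition above the mean inhibition of all tested compounds plus 3 SD, cut at about 73% in these data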;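 further: 0% = DMSO wells and 100% = reporter-only cells lacking LRH-1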
Gli-Sufu block: blocks Gli-Sufu signaling in a luciferase reporter | inhibition, % at 5 µM | Sufu-KO-LIGHT fibroblasts, Gli luciferase reporter luminescence | 0.74% of 340,000 active;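 active means inhibition above about 55%, limit read from the data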;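 further: 0% = DMSO-treated cells and 100% = wells with medium but no cells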
SRC3 inh: human NCOA3 inhibition; Q9Y6Q9; HEK293 GAL4-SRC3 luciferase reporter, luminescence; inhibition, % at 3.6 µM; 0.17% of 360,000 active;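 active means inhibition above a per-campaign cutoff, the mean of all compounds plus 3 SD, cut at about 60% in these data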;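 further: 0% = DMSO-treated cells and 100% = gossypol-treated cells at 36 µM; higher means less SRC3-driven luciferase light from the GAL4 reporter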
NCOA2 inhibitor: human SRC2 (NCOA2) inhibition; Q15596; HEK293 GAL4-SRC2 luciferase reporter, luminescence; inhibition, % at 9 µM; 0.17% of 370,000 active;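 active means inhibition above the mean inhibition of all tested compounds plus 3 SD, set per campaign, cut at about 52% in these data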;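 further: 0% = DMSO treated cells and 100% = cells given Gossypol at 36 µM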
NCOA1 inh: inhibits human SRC1 coactivator | Q15788 | HEK293 GAL4-SRC1 luciferase reporter, luminescence | inhibition, % at 3.6 µM | 0.12% of 360,000 active | AID 588354;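 active means inhibition above the campaign mean plus 3 SD, with each screening campaign given its own cutoff, cut at about 60% in these data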;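 further: 0% = DMSO treated cells and 100% = gossypol at 36 µM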
VP16 Luc counter: counter-screen for COUP-TFII antagonists: inhibitors of VP16 | 25% of 2,500 active | inhibition, % at 8.5 µM | shares compounds with COUP-TFII inh | HEK293 Gal4-VP16 luciferase reporter, luminescence; in the data active means inhibition above about 13%
COUP-TFII conf: confirmation of human COUP-TFII (NR2F2) inhibitors; shares compounds with COUP-TFII inh; HEK293 NGFI-A luciferase reporter, luminescence; inhibition, % at 8.5 µM; 45% of 2,500 active;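 active means mean inhibition over three repeats above a set limit taken from the earlier primary screen, cut at about 38% in these data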;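 further: 100% = cells given the luciferase reporter alone without the COUP-TF2 vector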
An asterisk follows results filed as active. Hits are enriched below; roughly 1.3% of the tested compounds scored in any of these assays.

Screening COC(=O)c1c(-c2ccc(N(C)C)cc2)sc2ccc(OC)cc12 returned COUP-TFII inh 57*, NR5A2 inv ag 28, Gli-Sufu block 34, SRC3 inh -16, NCOA2 inhibitor 61*, NCOA1 inh 0, VP16 Luc counter 24* and COUP-TFII conf 49*.
Screening COc1ccc(-c2cc(=O)c3cccc(CC(=O)O)c3o2)cc1 returned COUP-TFII inh 3 and NCOA2 inhibitor 10.
For Cc1ccccc1CN1CCCCC(NC(=O)c2ccc(COc3ccccc3)cc2)C1=O (stereo not drawn) the results were COUP-TFII inh 68*, NCOA2 inhibitor 25, VP16 Luc counter 1 and COUP-TFII conf 49*.
N#Cc1cc2cc3c(cc2nc1SCC(=O)N1CCOCC1)OCCO3 was read as COUP-TFII inh 46*, NR5A2 inv ag 26, Gli-Sufu block 37, SRC3 inh 30, NCOA2 inhibitor 12, NCOA1 inh -14, VP16 Luc counter 24* and COUP-TFII conf 59*.
`CC(C)C(=O)N1CCN(c2ccc(NC(=O)COc3ccccc3[N+](=O)[O-])cc2)CC1` gave COUP-TFII inh 50*, NR5A2 inv ag 2, Gli-Sufu block 30, SRC3 inh 49, NCOA2 inhibitor 25, NCOA1 inh 23, VP16 Luc counter -2 and COUP-TFII conf 28.
For O=C(NCc1cccnc1)c1ccc(COc2ccc(Cl)cc2)cc1 the results were COUP-TFII inh 66*, NR5A2 inv ag 7, Gli-Sufu block 24, SRC3 inh 18, NCOA2 inhibitor 14, NCOA1 inh -12, VP16 Luc counter -17 and COUP-TFII conf 4.
For CCOC(=O)c1ccc(NC(=O)c2ccc(CN3CCOCC3)cc2)cc1 the results were COUP-TFII inh 50*, NR5A2 inv ag 25, Gli-Sufu block -14, SRC3 inh 32, NCOA2 inhibitor 17, NCOA1 inh 11, VP16 Luc counter -4 and COUP-TFII conf 38*.
For COc1cccc(NC(=O)C2CCCN2C(=O)NCc2ccccc2)c1 (stereo not drawn) the results were COUP-TFII inh 18 and NCOA2 inhibitor 6.
`OCCC1CN(Cc2nc(-c3ccc(F)cc3)cs2)CCN1CCc1ccccc1` (stereo not drawn) gave COUP-TFII inh 15, NR5A2 inv ag 0, Gli-Sufu block -1, SRC3 inh 12, NCOA2 inhibitor 11 and NCOA1 inh -14.
`O=C(Nc1ccc(Cn2cccn2)cc1)c1ccc(COc2ccc(Br)cc2)cc1` gave COUP-TFII inh 1, NR5A2 inv ag -13, Gli-Sufu block 17, SRC3 inh 12, NCOA2 inhibitor -5 and NCOA1 inh 9.
Screening Cc1cccc(NC(=O)C2CCN(S(=O)(=O)c3ccc4c(c3)NC(=O)CO4)CC2)c1 returned COUP-TFII inh 5, NR5A2 inv ag 13, Gli-Sufu block 2, SRC3 inh 5, NCOA2 inhibitor -41 and NCOA1 inh -10.
`O=C(NC1CCCCN(Cc2ccc(Cl)cc2)C1=O)c1ccc(COc2ccccc2)cc1` (stereo not drawn) gave COUP-TFII inh 53*, NCOA2 inhibitor 29, VP16 Luc counter -1 and COUP-TFII conf 12.
For O=C(Nc1ccncc1)Nc1ccc(F)cc1F the results were COUP-TFII inh -5, NR5A2 inv ag 1, Gli-Sufu block 14, SRC3 inh -5, NCOA2 inhibitor -25 and NCOA1 inh -17.
`O=S(=O)(c1ccc(F)c(F)c1F)N1CCN(c2ncnc3sccc23)CC1` gave COUP-TFII inh 40*, NR5A2 inv ag 27, Gli-Sufu block 27, SRC3 inh -8, NCOA2 inhibitor 21, NCOA1 inh 11, VP16 Luc counter -2 and COUP-TFII conf 32.
For CC(=O)Oc1ccc(N(C(C)=O)S(=O)(=O)c2ccccc2)c2ccccc12 the results were COUP-TFII inh -8, NR5A2 inv ag 45, SRC3 inh -3, NCOA2 inhibitor -1 and NCOA1 inh 10.
Cc1ccc(NC(=O)CSc2ncnc3ccccc23)cc1S(=O)(=O)N1CCCCC1 was read as COUP-TFII inh 39*, NR5A2 inv ag -25, Gli-Sufu block 5, SRC3 inh 18, NCOA2 inhibitor 36, NCOA1 inh -9, VP16 Luc counter -7 and COUP-TFII conf 8.
Screening CCN(CC(=O)NCc1ccc(Cl)cc1)C(=O)c1cc(OC)cc(OC)c1 returned COUP-TFII inh 53*, NR5A2 inv ag -16, Gli-Sufu block 10, SRC3 inh 3, NCOA2 inhibitor -7, NCOA1 inh -2, VP16 Luc counter -7 and COUP-TFII conf -2.
For c1ccc(CN2CCCC3CC2c2ccccc23)cc1 (stereo not drawn) the results were COUP-TFII inh 10 and NCOA2 inhibitor -1.
For Cc1ccccc1-c1cc(C(=O)Nc2sc(C)c(C)c2C(N)=O)c2ccccc2n1 the results were COUP-TFII inh 15, NR5A2 inv ag 38, Gli-Sufu block 9, SRC3 inh -5, NCOA2 inhibitor -1 and NCOA1 inh 5.
Screening Cc1cccc(-c2nc(CS(=O)CC(=O)NCc3cccs3)c(C)o2)c1 (stereo not drawn) returned COUP-TFII inh 7, NR5A2 inv ag -24, Gli-Sufu block -2, SRC3 inh 10, NCOA2 inhibitor -1 and NCOA1 inh -34.
Cc1cc(N2CCN(C(=O)OC(C)(C)C)C[C@H]2C)ccc1N1CCN(Cc2ccccc2)[C@@H](C)C1 was read as COUP-TFII inh 25 and NCOA2 inhibitor 7.
For COc1ccc(NC(=O)/C(Cl)=C(/Cl)S(=O)Cc2ccccc2)cn1 (stereo not drawn) the results were COUP-TFII inh 61*, NR5A2 inv ag 69, Gli-Sufu block 66*, SRC3 inh 26, NCOA2 inhibitor 84*, NCOA1 inh -58, VP16 Luc counter 88* and COUP-TFII conf 100*.
`CC1CCCC(C)N1C(=O)c1ccccc1` (stereo not drawn) gave COUP-TFII inh -15 and NCOA2 inhibitor 3.
For CC(=O)c1cn(CC(=O)Nc2ccccc2C)c2ccccc12 the results were COUP-TFII inh 38*, NR5A2 inv ag 40, Gli-Sufu block 1, SRC3 inh 7, NCOA2 inhibitor 29, NCOA1 inh -5, VP16 Luc counter -5 and COUP-TFII conf 25.
Screening CCCS(=O)(=O)c1cnc(C2COc3ccccc3O2)nc1N (stereo not drawn) returned COUP-TFII inh 72*, NR5A2 inv ag 59, Gli-Sufu block 49, SRC3 inh 60, NCOA2 inhibitor 69*, NCOA1 inh 54, VP16 Luc counter 42* and COUP-TFII conf 79*.
